From PubChem BioAssay
Active and inactive are the calls of the source. Unless noted, how the calls were made is not given here.

Key:
[1] = tested on: Wnt5a (protein binding on small-molecule microarray); assay: small molecules binding Wnt5a protein – biophysical, small-molecule microarray, 635/667 nm fluorescence, primary screen (AID 1142); conditions: 635 nm fluorescence, higher = more signal;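 further: fluorescence read at 667 nm with signal to noise per printed feature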
[2] = ATP-based viability of Huh7 replicon cells – cell-based, CellTiter-Glo luminescence, basal, 48 h, cytotoxicity control for HCV replication inhibitor project, primary screen (AID 1143); conditions: higher = more signal, called active from +8 up or from −8 down;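 further: Huh7 hepatoma cells carrying a hepatitis C replication reporter with no stimulus; test concentration not given here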
[3] = Pseudomonas biofilm growth suppression – PAO1 strain, BacTiter-Glo luminescence, LB-PBS, primary screen (AID 1144); conditions: P. aeruginosa PAO1 biofilm, 12 h, higher = more signal
[4] = basal CRE-LacZ reporter activity in PC12 – cell-based, unstimulated, primary screen (AID 1145); conditions: no forskolin, luminescence, 4.5 h, higher = more signal, called active from +8 up or from −8 down
[5] = forskolin-driven CRE-LacZ activity in PC12 – cell-based, CRE-LacZ reporter, forskolin-stimulated, primary screen (AID 1146); conditions: luminescence, 4.5 h, higher = more signal, called active from +8 up or from −8 down;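 further: PC12 cells with 6xCRE LacZ reporter stimulated by forskolin 10 µM; beta-galactosidase reporter signal reflecting CREB driven transcription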
[6] = target: Streptavidin (Streptomyces avidinii) (UniProt P22629); assay: compounds binding control protein streptavidin – biophysical, small-molecule microarray, 635/667 nm fluorescence, artefact control for SMM compound annotation, primary screen (AID 1147); conditions: higher = more signal;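 further: signal reflects streptavidin binding to arrayed compounds as a control protein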
Sequence of Streptavidin (Streptomyces avidinii) (P22629 whole entry, looked up): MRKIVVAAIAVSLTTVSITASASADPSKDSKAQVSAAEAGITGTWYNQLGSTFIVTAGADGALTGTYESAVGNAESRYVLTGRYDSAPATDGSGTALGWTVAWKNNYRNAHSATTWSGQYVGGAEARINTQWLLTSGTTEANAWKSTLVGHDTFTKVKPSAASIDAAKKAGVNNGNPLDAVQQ

[7] = probe aInhba binding on compound microarray – biochemical, small-molecule microarray, 635/667 nm fluorescence, primary screen (AID 1148); conditions: higher = more signal;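 further: score merges 667nm spot fluorescence with signal-to-noise for antibody binding to printed compounds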
[8] = target: Torsin-1A (Homo sapiens) (UniProt O14656); assay: TOR1A wild-type binding on microarray – cell lysate, small-molecule microarray, lysate, 635/667 nm, primary screen (AID 1149); conditions: COS7 hTOR1A-WT lysate, 635 nm fluorescence, higher = more signal
Sequence of Torsin-1A (Homo sapiens) (O14656 whole entry, looked up): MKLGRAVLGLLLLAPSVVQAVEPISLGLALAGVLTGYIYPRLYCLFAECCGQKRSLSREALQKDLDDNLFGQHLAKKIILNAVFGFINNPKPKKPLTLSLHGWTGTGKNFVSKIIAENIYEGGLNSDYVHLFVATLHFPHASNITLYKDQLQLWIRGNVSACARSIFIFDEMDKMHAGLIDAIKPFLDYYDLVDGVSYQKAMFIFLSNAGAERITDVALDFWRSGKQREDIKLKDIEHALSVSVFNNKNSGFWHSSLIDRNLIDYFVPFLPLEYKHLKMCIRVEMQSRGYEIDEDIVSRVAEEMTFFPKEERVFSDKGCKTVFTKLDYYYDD

[9] = target: Torsin-1A (Homo sapiens) (UniProt O14656); assay: torsin A mutant lysate binding on microarrays – cell lysate, small-molecule microarray, COS7 lysate, 635/667 nm fluorescence, primary screen (AID 1150); conditions: COS7 hTOR1A mutant lysate, 635 nm fluorescence, higher = more signal;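 further: score pools 667 nm emission and signal to noise measuring lysate protein binding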
[10] = tested on: Sonic hedgehog protein (Shh); assay: Sonic hedgehog microarray binding compounds – biochemical, small-molecule microarray, 635/667 nm fluorescence, primary screen (AID 1151); conditions: 635 nm fluorescence, higher = more signal;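 further: Shh protein binding to compounds spotted on small-molecule microarray slides; score combines spot fluorescence intensity with signal-to-noise across triplicate slides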
[11] = optical density shifts of acrAB sulA E. coli – strain DRC41, OD650, 48 h, E. coli filamentation inducer project, primary screen (AID 1152); conditions: higher = more signal, called active from +8 up or from −8 down;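 further: E. coli MC1000 strain DRC41 lacking acrAB efflux pump and sulA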
[12] = probe aLefty1 binding on compound microarray – biochemical, small-molecule microarray, 635/667 nm fluorescence, primary screen (AID 1153); conditions: higher = more signal;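 further: score merges spot fluorescence with signal-to-noise ratio from the scanned slide images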
[13] = plasmodial surface anion channel blockers, osmotic lysis – cell-based, P. falciparum Indochina, OD700, 1 h, primary screen (AID 1154); conditions: P. falciparum Indochina infected RBC osmotic lysis, higher = more signal, called active from +8 up or from −8 down
[14] = plasmodial surface anion channel blockers, osmotic lysis – cell-based, P. falciparum Indochina, OD700, 2 h, primary screen (AID 1155);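 further: lysis reports solute entry through the parasite surface anion channel PSAC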; conditions: P. falciparum Indochina infected erythrocytes, higher = more signal, called active from +8 up or from −8 down
[15] = changes in parasitized red cell lysis, either direction – P. falciparum Indochina, OD700, 3 h, PSAC antagonist project, primary screen (AID 1156); conditions: P. falciparum-infected erythrocytes, osmotic lysis, higher = more signal, called active from +8 up or from −8 down
[16] = plasmodial surface anion channel blockers, osmotic lysis – cell-based, P. falciparum Indochina, OD700, 18 h, primary screen (AID 1157); conditions: P. falciparum Indochina infected erythrocytes, osmotic lysis OD700, 18 h; higher = more signal, called active from +8 up or from −8 down
[17] = S6 kinase pathway phospho-S6 level changes – cell-based, A549, cytoblot, luminescence, serum-stimulated, primary screen (AID 1158); conditions: 5 h, higher = more signal;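 further: serum-stimulated A549 lung adenocarcinoma cells; signal is phosphorylated S6 detected by cytoblot immunostaining with HRP secondary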
[18] = target: NADPH oxidase 2 (Homo sapiens) (UniProt P04839); assay: compounds shifting NOX2 Amplex Red fluorescence – cell-based, HEK293-NOX2, PMA-stimulated, NOX inhibitor project, primary screen (AID 1159); conditions: 45 min, higher = more signal, called active from +8 up or from −8 down; further: test concentration not given here
Sequence of NADPH oxidase 2 (Homo sapiens) (P04839 whole entry, looked up): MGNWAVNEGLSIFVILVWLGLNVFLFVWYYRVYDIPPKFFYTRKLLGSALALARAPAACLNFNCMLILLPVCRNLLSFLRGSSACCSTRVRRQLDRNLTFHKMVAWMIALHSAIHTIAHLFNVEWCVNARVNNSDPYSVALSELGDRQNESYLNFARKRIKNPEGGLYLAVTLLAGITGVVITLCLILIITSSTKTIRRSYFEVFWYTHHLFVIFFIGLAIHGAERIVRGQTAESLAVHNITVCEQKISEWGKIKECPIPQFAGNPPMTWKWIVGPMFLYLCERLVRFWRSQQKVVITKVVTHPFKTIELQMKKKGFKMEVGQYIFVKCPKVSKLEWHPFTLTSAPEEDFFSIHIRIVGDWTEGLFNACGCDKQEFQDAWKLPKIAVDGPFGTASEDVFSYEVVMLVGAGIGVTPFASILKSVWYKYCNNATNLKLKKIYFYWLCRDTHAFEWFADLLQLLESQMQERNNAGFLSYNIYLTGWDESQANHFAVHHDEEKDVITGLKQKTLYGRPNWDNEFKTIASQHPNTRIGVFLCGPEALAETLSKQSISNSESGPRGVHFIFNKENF

[19] = target: NADPH oxidase 4 (Homo sapiens) (UniProt Q9NPH5); assay: compounds shifting NOX4 Amplex Red fluorescence – cell-based, HEK293-NOX4, tetracycline-induced, NOX inhibitor project, primary screen (AID 1160); conditions: HEK293-NOX4, Amplex Red H2O2 fluorescence, 45 min; higher = more signal, called active from +8 up or from −8 down
Sequence of NADPH oxidase 4 (Homo sapiens) (Q9NPH5 whole entry, looked up): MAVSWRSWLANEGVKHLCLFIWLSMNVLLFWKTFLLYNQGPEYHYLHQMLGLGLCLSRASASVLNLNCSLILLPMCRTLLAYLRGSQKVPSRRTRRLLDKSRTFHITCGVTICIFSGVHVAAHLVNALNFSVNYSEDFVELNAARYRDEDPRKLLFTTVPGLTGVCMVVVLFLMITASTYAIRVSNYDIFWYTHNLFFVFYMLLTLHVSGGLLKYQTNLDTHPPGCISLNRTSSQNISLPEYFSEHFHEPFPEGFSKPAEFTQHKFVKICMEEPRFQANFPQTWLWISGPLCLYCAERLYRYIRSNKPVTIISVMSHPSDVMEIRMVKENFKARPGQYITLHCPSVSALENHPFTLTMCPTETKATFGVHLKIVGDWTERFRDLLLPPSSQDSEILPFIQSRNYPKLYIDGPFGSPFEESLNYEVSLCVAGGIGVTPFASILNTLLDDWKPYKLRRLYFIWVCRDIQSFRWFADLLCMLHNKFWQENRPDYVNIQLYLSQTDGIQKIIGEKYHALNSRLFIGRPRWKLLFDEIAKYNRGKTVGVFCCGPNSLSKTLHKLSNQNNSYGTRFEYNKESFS

[20] = target: NADPH oxidase 5 (Homo sapiens) (UniProt Q96PH1); assay: compounds shifting NOX5 Amplex Red fluorescence – cell-based, HEK293-NOX5, NOX inhibitor project, primary screen (AID 1161); conditions: HEK293-NOX5, ionomycin, 45 min, higher = more signal
Sequence of NADPH oxidase 5 (Homo sapiens) (Q96PH1 whole entry, looked up): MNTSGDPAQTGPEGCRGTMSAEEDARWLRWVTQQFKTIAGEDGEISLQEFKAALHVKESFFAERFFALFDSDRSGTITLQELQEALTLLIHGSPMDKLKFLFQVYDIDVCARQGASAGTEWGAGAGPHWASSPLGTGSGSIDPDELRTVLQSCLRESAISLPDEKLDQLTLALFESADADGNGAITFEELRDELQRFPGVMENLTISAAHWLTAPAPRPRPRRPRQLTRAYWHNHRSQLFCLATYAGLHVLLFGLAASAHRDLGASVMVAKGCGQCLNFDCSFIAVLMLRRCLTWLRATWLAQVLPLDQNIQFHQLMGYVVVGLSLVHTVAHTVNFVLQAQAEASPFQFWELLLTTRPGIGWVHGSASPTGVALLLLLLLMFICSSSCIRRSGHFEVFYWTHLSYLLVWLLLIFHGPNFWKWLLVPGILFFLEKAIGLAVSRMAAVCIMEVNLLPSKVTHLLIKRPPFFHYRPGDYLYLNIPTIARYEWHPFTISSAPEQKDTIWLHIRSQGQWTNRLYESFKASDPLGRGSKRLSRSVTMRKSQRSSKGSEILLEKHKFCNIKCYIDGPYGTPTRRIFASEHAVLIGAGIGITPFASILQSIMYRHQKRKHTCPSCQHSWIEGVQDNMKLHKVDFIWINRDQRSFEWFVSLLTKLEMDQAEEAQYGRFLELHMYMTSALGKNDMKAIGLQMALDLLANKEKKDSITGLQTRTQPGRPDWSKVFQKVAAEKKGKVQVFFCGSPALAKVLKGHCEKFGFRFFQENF

Compound | composite z-score [1] | z-score [2] | z-score [3] | z-score [4] | z-score [5] | composite z-score [6] | composite z-score [7] | composite z-score [8] | composite z-score [9] | composite z-score [10] | z-score [11] | composite z-score [12] | z-score [13] | z-score [14] | z-score [15] | z-score [16] | z-score [17] | z-score [18] | z-score [19] | z-score [20]
COCCOC(=O)N1C(=O)[C@@]2(c3cc(C#CCCO)ccc31)[C@H](C(=O)N1CCN(c3ncccn3)CC1)[C@H]1C(=O)O[C@H](c3ccccc3)[C@H](c3ccccc3)N1[C@@H]2c1ccccc1OCCO | 0.0536 | -2.42 (inactive) | -0.173 (inactive) | -0.698 (inactive) | -0.228 (inactive) | 1.08 | -0.0983 | 0.259 | 0.829 | 0.842 | 1.21 (inactive) | 0.157 | 2.63 (inactive) | 1.14 (inactive) | 0.288 (inactive) | 0.761 (inactive) | 0.69 | 1.45 (inactive) | 1.29 (inactive) | 0.437
C[C@]1(C(=O)NC2CC2)c2ccccc2C(=O)N(Cc2cc(C(F)(F)F)cc(C(F)(F)F)c2)[C@H]1c1ccc(CO)cc1 | 0.46 | -1.38 (inactive) | 0.501 (inactive) | -0.825 (inactive) | -1.25 (inactive) | 0.0956 | 0.225 | 0.372 | 0.329 | -0.0874 | 1.4 (inactive) | 0.0278 | 7.52 (inactive) | 1.18 (inactive) | 1.26 (inactive) | 0.599 (inactive) | 0.049 | -1.25 (inactive) | 0.222 (inactive) | 1.06
COCCOC(=O)N1C(=O)[C@@]2(c3ccccc31)[C@H](c1ccc(O)cc1)N1[C@H](c3ccccc3)[C@H](c3ccccc3)OC(=O)[C@H]1[C@@H]2C(=O)NC[C@H](O)c1ccccc1 | -0.0136 | -1.03 (inactive) | 0.494 (inactive) | 0.595 (inactive) | 1.31 (inactive) | -0.551 | 0.0051 | 0.849 | 0.805 | 0.474 | 0.0221 (inactive) | 0.132 | 1.06 (inactive) | 0.664 (inactive) | 0.515 (inactive) | 0.563 (inactive) | 0.104 | 0.873 (inactive) | 0.0245 (inactive) | 0.604
[N-]=[N+]=NCc1ccccc1C[C@]1(C(=O)NCC(O)CO)N=C(c2ccc(OCCCO)cc2)O[C@H]1c1ccccc1 (stereo not given in full) | 0.185 | -3.58 (inactive) | 0.55 (inactive) | 1.87 (inactive) | -0.621 (inactive) | 0.236 | 0.109 | 0.381 | 0.777 | -1.52 | 0.243 (inactive) | 0.33 | 13.1 (active) | 0.998 (inactive) | -0.593 (inactive) | 0.865 (inactive) | -0.0127 | 2.49 (inactive) | 0.717 (inactive) | -0.632
C=C(/C(=C/C[C@@H](OC(C)=O)c1ccc(OCCO)cc1)c1cnc2ccccc2c1)C(C)C | 0.0701 | -1.07 (inactive) | -0.25 (inactive) | 0.681 (inactive) | -0.45 (inactive) | 0.376 | -0.084 | -0.969 | 0.576 | 1.67 | 1.14 (inactive) | -0.342 | 15.4 (active) | 2.26 (inactive) | 1.79 (inactive) | 0.97 (inactive) | 0.853 | -2.99 (inactive) | -0.926 (inactive) | -2.24
COc1ccc(CCNC(=O)[C@@H]2c3ccccc3C(=O)N(C3Cc4ccccc4C3)[C@H]2c2ccc(CO)cc2)cc1 | -0.062 | -0.221 (inactive) | -0.17 (inactive) | -0.0888 (inactive) | -1.01 (inactive) | -0.217 | -0.0448 | 0.0114 | 0.067 | 0.13 | -0.483 (inactive) | -0.0544 | 6.43 (inactive) | 0.65 (inactive) | 0.474 (inactive) | 0.183 (inactive) | -0.484 | -3.31 (inactive) | -0.185 (inactive) | -3.47
C=CCN(Cc1ccccc1)C(=O)C(c1cccs1)N(CCOCCO)C(=O)/C=C\C(=O)O (stereo not given) | -1.17 | -0.247 (inactive) | -1.93 (inactive) | -1.58 (inactive) | -0.949 (inactive) | -1.28 | -0.34 | -3.64 | -3.08 | -0.933 | 2.73 (inactive) | -0.191 | 2.39 (inactive) | -0.398 (inactive) | 0.213 (inactive) | -0.281 (inactive) | 3.21 | -0.00856 (inactive) | -0.515 (inactive) | -0.659
O=C1[C@H]2C=C(Br)[C@H](C[C@@H]2c2ccccc2)[C@@]12CO2 | 0.127 | -0.856 (inactive) | 0.552 (inactive) | 1.58 (inactive) | 4.2 (inactive) | 0.105 | 0.0528 | 0.175 | 0.273 | 0.982 | -1.47 (inactive) | 0.0041 | 1.22 (inactive) | 0.497 (inactive) | 0.637 (inactive) | 0.279 (inactive) | -0.327 | 0.242 (inactive) | 0.141 (inactive) | -0.855
COC(=O)C(CC#Cc1ccc2c(c1)[C@]1(C(=O)N2)[C@H](c2ccc(O)cc2)N2[C@H](c3ccccc3)[C@H](c3ccccc3)OC(=O)[C@H]2[C@@H]1C(=O)Nc1nc2ccccc2s1)C(=O)OC | 0.695 | -2.01 (inactive) | -1.45 (inactive) | 1.15 (inactive) | -0.5 (inactive) | 0.458 | 0.373 | 1.41 | 1.21 | 1.62 | 1.25 (inactive) | 0.506 | 1.11 (inactive) | -0.314 (inactive) | -0.0671 (inactive) | -1.84 (inactive) | 2.08 | 2.11 (inactive) | 0.604 (inactive) | 2.21
COc1ccc(C(=O)Nc2ccc(CN3C(=O)[C@@]4(O[C@@H](CC(=O)N5CCC[C@H]5CO)[C@H]([Si](C)(C)c5ccc(OC)cc5)[C@H]4C)c4ccccc43)cc2)cc1 | 0.553 | -1.38 (inactive) | -1.34 (inactive) | 1.88 (inactive) | -0.0184 (inactive) | 0.648 | 0.0074 | 0.826 | 0.797 | 1.66 | 0.482 (inactive) | 0.138 | 5.52 (inactive) | 1.06 (inactive) | 0.146 (inactive) | 0.77 (inactive) | 0.363 | 1.21 (inactive) | 1.23 (inactive) | 4.5
